“And” between values parts separate entries of the source, which are not always exact repeats. Equal values may be shown once. Hit rate of the full screen: of about 5,500 compounds, about 2,000 (36%) were called active. Inconclusive results (about 18%) are left out. No stated cut-off is given here; in the data, active means normalized growth mostly below about 0.91 (no sharp cut-off); inconclusive means no clear call, values can overlap the other calls; inactive means mostly above about 0.92. The list shows a part of the results.
Assay: chemical genetic growth profiling, strain panel (AID 1159580);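 further: tested at 20 µM; growth read once vehicle control cultures reached saturation at 30 °C; 1 = growth at the plate median or of vehicle wells; lower values mean less growth of the strain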
Conditions: S. cerevisiae deletion strains, growth OD

Measured: normalized growth

CCCCc1nc(Cl)c(CO)n1Cc1ccc(-c2ccccc2-c2nn[nH]n2)cc1
inactive: locus YAL013W, strain DEP1, hits give low values 1.01 | locus YAL021C, strain ccr4, hits give low values 0.992 | locus YAL026C, strain drs2, hits give low values 0.99 | locus YAL030W, strain snc1, hits give low values 0.974 | locus YBL061C, strain skt5, hits give low values 0.99 | locus YBR009C, strain hhf1, hits give low values 0.993 | locus YBR021W, strain FUR4, hits give low values 1.01 | locus YBR023C, strain chs3, hits give low values 0.981 | locus YBR171W, strain sec66, hits give low values 0.994 | locus YBR229C, strain ROT2, hits give low values 1.01 | locus YBR231C, strain swc5, hits give low values 0.968 | locus YBR279W, strain paf1, hits give low values 0.986 | locus YCL011C, strain gbp2, hits give low values 0.984 | locus YCL016C, strain dcc1, hits give low values 0.983 | locus YCL029C, strain bik1, hits give low values 1.01 | locus YCL061C, strain MRC1, hits give low values 0.989 | locus YCL069W, strain vba3, hits give low values 0.985 | locus YCR088W, strain abp1, hits give low values 0.976 | locus YDL005C, strain med2, hits give low values 0.977 | locus YDL035C, strain GPR1, hits give low values 1.02 | locus YDL040C, strain nat1, hits give low values 0.971 | locus YDL074C, strain BRE1, hits give low values 1.03 | locus YDL101C, strain DUN1, hits give low values 1.01 | locus YDL134C, strain PPH21, hits give low values 1.01 | locus YDL185W, strain tfp1, hits give low values 1 | locus YDL192W, strain arf1, hits give low values 1 | locus YDR001C, strain nth1, hits give low values 0.992 | locus YDR069C, strain doa4, hits give low values 0.975 | locus YDR101C, strain arx1, hits give low values 0.996 | locus YDR137W, strain rgp1, hits give low values 0.986 | locus YDR150W, strain NUM1, hits give low values 1.01 | locus YDR159W, strain sac3, hits give low values 0.943 | locus YDR162C, strain NBP2, hits give low values 1.01 | locus YDR195W, strain ref2 0.93 | locus YDR297W, strain sur2, hits give low values 0.993 | locus YDR318W, strain mcm21, hits give low values 1.01 | locus YDR334W, strain swr1, hits give low values 0.966 | locus YDR335W, strain msn5, hits give low values 0.992 | locus YDR388W, hits give low values 1 | locus YDR392W, strain spt3, hits give low values 1 | locus YDR502C, strain sam2, hits give low values 0.997 | locus YEL003W, strain gim4, hits give low values 1.01 | locus YEL037C, strain rad23, hits give low values 0.985 | locus YEL061C, strain CIN8 (second series), hits give low values 0.982 | locus YEL061C, strain CIN8, hits give low values 1.01 | locus YER015W, strain faa2, hits give low values 0.996 | locus YER016W, strain bim1, hits give low values 0.976 | locus YER110C, hits give low values 1 | locus YER111C, strain swi4, hits give low values 0.967 | locus YER155C, strain BEM2 (second series), hits give low values 0.968 | locus YER155C, strain BEM2, hits give low values 0.973 | locus YER167W, strain BCK2, hits give low values 1.01 | locus YFR010W, strain ubp6, hits give low values 0.985 | locus YGL078C, strain dbp3, hits give low values 0.995 | locus YGL086W, strain mad1, hits give low values 0.993 | locus YGL167C, strain pmr1, hits give low values 0.978 | locus YGL173C, strain kem1, hits give low values 0.986 | locus YGL227W, strain vid30, hits give low values 0.982 | locus YGL240W, strain doc1, hits give low values 0.981 | locus YGL248W, strain PDE1, hits give low values 1.01 | locus YGL253W, strain hxk2, hits give low values 0.985 | locus YGR078C, strain PAC10, hits give low values 1.02 | locus YGR135W, strain pre9, hits give low values 0.998 | locus YGR229C, strain SMI1, hits give low values 1.01 | locus YGR252W, strain gcn5, hits give low values 1 | locus YHR013C, strain ard1, hits give low values 1.01 | locus YHR027C, strain rpn1, hits give low values 1 | locus YHR030C, strain SLT2, hits give low values 1.01 and 0.941 | locus YHR079C, strain IRE1 (second series), hits give low values 0.995 | locus YHR079C, strain IRE1, hits give low values 0.969 | locus YHR094C, strain hxt1, hits give low values 0.992 | locus YHR129C, strain ARP1, hits give low values 1.01 | locus YHR142W, strain chs7, hits give low values 0.986 | locus YHR200W, strain rpn10, hits give low values 0.999 | locus YIL066C, strain RNR3, hits give low values 1.01 | locus YIL073C, strain SPO22, hits give low values 1.08 | locus YIL125W, strain kgd1, hits give low values 0.994 | locus YIR030C, strain dcg1, hits give low values 0.995 | locus YJL092W, strain hpr5, hits give low values 1 | locus YJL095W, strain BCK1 (second series), hits give low values 0.985 | locus YJL095W, strain BCK1, hits give low values 1.02 and 0.998 | locus YJL115W, strain asf1, hits give low values 0.994 | locus YJL129C, strain trk1, hits give low values 0.963 | locus YJL134W, strain LCB3, hits give low values 1 | locus YJL154C, strain vps35, hits give low values 0.969 | locus YJL164C, strain tpk1, hits give low values 1 | locus YJL166W, strain qcr8, hits give low values 0.98 | locus YJL168C, strain set2, hits give low values 0.996 | locus YJL187C, strain SWE1 (second series), hits give low values 1.01 | locus YJL187C, strain SWE1, hits give low values 0.981 | locus YJR043C, strain POL32, hits give low values 1.02 | locus YJR066W, strain TOR1, hits give low values 0.987
